# The campaign covered roughly 310,000 compounds. About 2,200 (0.71%) showed an effect of 50% or more. Effects have a minus sign here. For the sample, strong results were picked, then their nearest neighbours and some compounds at random.
# Biological target: human ether-à-go-go-related gene (hERG) potassium channel (human, UniProt Q12809)
# Experiment: primary screen, population patch clamp on CHO cells stably expressing hERG; higher = less effect of the substance
# Sequence of human ether-à-go-go-related gene (hERG) potassium channel (Q12809 whole entry, looked up): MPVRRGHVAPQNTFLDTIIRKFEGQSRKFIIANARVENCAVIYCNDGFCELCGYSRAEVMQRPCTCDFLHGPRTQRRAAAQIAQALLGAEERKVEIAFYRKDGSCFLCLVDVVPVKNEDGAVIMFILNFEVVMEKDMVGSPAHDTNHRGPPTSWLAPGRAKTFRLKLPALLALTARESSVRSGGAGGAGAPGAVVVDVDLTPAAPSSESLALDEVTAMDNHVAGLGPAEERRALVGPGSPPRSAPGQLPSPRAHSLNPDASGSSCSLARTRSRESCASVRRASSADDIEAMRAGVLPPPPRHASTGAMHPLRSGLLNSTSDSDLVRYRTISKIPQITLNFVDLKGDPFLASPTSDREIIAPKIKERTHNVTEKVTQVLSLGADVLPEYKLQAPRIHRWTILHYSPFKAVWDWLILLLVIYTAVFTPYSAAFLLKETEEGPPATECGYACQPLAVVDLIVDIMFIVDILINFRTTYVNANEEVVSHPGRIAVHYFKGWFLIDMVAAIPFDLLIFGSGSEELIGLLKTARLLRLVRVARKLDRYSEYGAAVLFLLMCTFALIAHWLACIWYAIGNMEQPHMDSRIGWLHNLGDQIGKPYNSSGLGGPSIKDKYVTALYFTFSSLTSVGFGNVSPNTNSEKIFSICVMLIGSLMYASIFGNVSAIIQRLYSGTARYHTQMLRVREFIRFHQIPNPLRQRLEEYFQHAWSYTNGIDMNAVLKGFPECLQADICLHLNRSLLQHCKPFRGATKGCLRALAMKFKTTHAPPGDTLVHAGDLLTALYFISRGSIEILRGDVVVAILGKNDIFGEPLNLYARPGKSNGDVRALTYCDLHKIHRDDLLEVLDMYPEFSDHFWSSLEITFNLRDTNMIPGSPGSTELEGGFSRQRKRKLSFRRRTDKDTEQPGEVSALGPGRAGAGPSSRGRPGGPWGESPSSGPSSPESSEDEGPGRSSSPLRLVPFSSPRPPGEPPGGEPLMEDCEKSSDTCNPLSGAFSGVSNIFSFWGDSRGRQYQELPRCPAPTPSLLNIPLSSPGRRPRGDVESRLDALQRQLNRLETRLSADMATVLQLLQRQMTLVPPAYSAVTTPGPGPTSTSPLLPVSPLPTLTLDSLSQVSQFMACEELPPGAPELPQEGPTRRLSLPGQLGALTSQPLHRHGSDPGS
row,Structure (SMILES),"hERG current change (%, negative = inhibition) at 1uM"
1,Cc1cccc(NC(=O)CNC(=O)COc2ccc(-c3ccc(C#N)cc3)cc2)c1C,8.38%
2,CCCCN(CCCC)/C(N)=N/c1nc(C)cc(C)n1,-51.8%
3,COC(=O)c1ccc(CN2CCC(n3nccc3NC(=O)C3CC3)CC2)cc1,-6.68%
4,Cc1ccc2nc(N(CCCN(C)C)C(=O)c3ccco3)sc2c1.Cl,-9.63%
5,CC(NC(=O)c1ccc2c(c1)OCCO2)c1ccc(S(N)(=O)=O)cc1 (stereo not shown),-3.42%
6,COc1ccc(C(=O)C2CCCN(C3Cc4ccccc4C3)C2)cc1OC (stereo not shown),-33.2%
7,Cc1nn(-c2ccccc2)c(Cl)c1/C=C(\CC(=O)O)c1nc2ccccc2s1,2.95%
8,COCCN1C(=O)C(=O)/C(=C(/O)c2ccc(S(=O)(=O)N3CCCCC3)cc2)C1c1ccc(OC)cc1 (stereo not shown),11.9%
9,CCCN1CCN(C(=O)c2oc3c(Cl)cccc3c2C)CC1,-0.0965%
10,O=C(COc1ccc(-n2ccnc2)cc1)Nc1cccc(Cl)c1,-3.13%
11,S=c1[nH]cnc2scc(-c3ccc(Cl)cc3)c12,10.5%
12,COc1cccc(CN2CC(C(=O)N3CCCC3)CCC2=O)c1 (stereo not shown),10.9%
13,C=CC[C@@H](C)CC(=O)C(CCCN=[N+]=[N-])SOOc1ccccc1 (stereo partly shown),11.2%
14,FC(F)Oc1ccc(-n2cc(-c3ccc(Cl)cc3)[n+]3c2CCCCC3)cc1.[Br-],-45.2%
15,Cc1cccn2c(=O)c3cc(S(=O)(=O)c4ccccc4)c(=N)n(CC4CCCO4)c3nc12 (stereo not shown),7.88%
16,c1ccc2[nH]c(NCCCN3CCOCC3)nc2c1,14.6%
17,CN1CCC(=O)N([C@H](COc2ccccc2)Cc2ccccc2)CC1,-8.2%
18,COc1ccc(C2=NN(C(=O)CSc3nnc(C)c(=O)n3N)C(c3ccco3)C2)cc1 (stereo not shown),-0.0705%
19,Cn1c(SCc2ccc3c(c2)OCO3)nnc1-c1ccccc1,10.4%
20,COc1ccc(C2NN=C(c3ccc(C)cc3)S2)cc1OC (stereo not shown),16.1%
21,COc1cc(SC#N)ccc1N=Cc1c(C)[nH]n(-c2cccc3ccccc23)c1=O,13.4%
22,Cc1cccn2c(=O)c3cc(C(=O)NCC4CCCO4)c(=N)n(C4CCCC4)c3nc12 (stereo not shown),-80.3%

row,Structure (SMILES),"hERG current change (%, negative = inhibition) at 1uM"
1,Cc1cccn2c(=O)c3cc(C(=O)NCC4CCCO4)c(=N)n(Cc4ccc(F)cc4)c3nc12 (stereo not shown),-80.4%
2,COc1ccc2nc(C)cc(N3CCN(c4ccccc4)CC3)c2c1,-29%
3,O=C(COC(=O)c1nc(Cl)ccc1Cl)Nc1ncc(Cl)cc1Cl,14.4%
4,Cc1cccc(C)c1NC(=O)c1c[nH]c2ccccc12,11.7%
5,c1ccc(CN2CCC(Nc3nc(-c4ccccc4)nc4ccccc34)CC2)cc1,4.83%
6,CC(C)CN1CCN(Cc2cccn2-c2ccccn2)CC1CCO (stereo not shown),-18.8%
7,O=C1CC2(CCN(C(=O)C3CC(=O)N(c4ccc(F)cc4)C3)CC2)Oc2ccccc21 (stereo not shown),-73.6%
8,CCCOc1ccc(NC(=O)CC2C(=O)N(c3ccc(OCC)cc3)C(=S)N2C2CC2)cc1 (stereo not shown),-3.7%
9,COC(=O)c1cc(S(=O)(=O)NCC2CCN(Cc3ccc(F)cc3)CC2)c[nH]1,7.24%
10,Cc1ccc(Cn2c(SCCN3CCCCC3)nc3c2c(=O)n(C)c(=O)n3C)cc1,-67.1%
11,CCCc1[nH]n(-c2ccc([N+](=O)[O-])cc2)c(=O)c1C=NCCCn1ccnc1,-50.1%
12,COc1cccc(-c2nc(CS(=O)(=O)CC(=O)NCCCN3CC(C)CC(C)C3)c(C)o2)c1 (stereo not shown),-5.41%
13,S=C(Nc1ccccc1Cl)N1CCC(c2ccccc2)C1 (stereo not shown),-6.92%
14,CSc1ccc(CN2CCC(C(=O)NCc3ccc(C)cc3)CC2)cc1.O=C(O)C(=O)O,-76.1%
15,Clc1ccc(C[n+]2c(-c3ccccc3)cc(-c3ccccc3)cc2-c2ccccc2)cc1.[O-][Cl+3]([O-])([O-])[O-],-25.5%
16,COC(=O)C1CCN(C(=O)/C=C/c2ccccc2)CC1,11.1%
17,COc1ccc(-c2[nH]ncc2CN(C)C(C)c2ccncn2)c(F)c1 (stereo not shown),1.94%
18,CCN1CCCC1CNC(=O)c1cc2cc(OC)c(OC)cc2[nH]1 (stereo not shown),16.2%
19,CN(C)CCNc1nc2c(c(=O)[nH]c(=O)n2C)n1CC(O)COc1ccc(Cl)cc1 (stereo not shown),5.04%
20,Cc1ccccc1NC(=O)CSC(N)=O,24%
21,Cc1ccc(C(=O)NCCCNCCCNC(=O)c2ccc(C)nc2)cn1,-10.3%
22,OCCC1CN(Cc2nc3ccccc3s2)CCN1CCc1ccccc1 (stereo not shown),-58.3%

row,Structure (SMILES),"hERG current change (%, negative = inhibition) at 1uM"
1,O=C(O)CCn1nnc(-c2ccccc2)n1,10.7%
2,C#CCNC(=O)C1=C[C@H](c2ccc(Br)cc2)C[C@H](OCCCCO)O1,11.3%
3,COc1ccc(CN(C)CC2CCCN(CCc3ccc(Cl)cc3)C2)cc1OC (stereo not shown),-78.2%
4,Cc1ccc(Cn2c(SCCN3CCOCC3)nc3c2c(=O)n(C)c(=O)n3C)cc1,-6.9%
5,N=c1c(C(=O)NC2CCCCC2)cc2c(=O)n3ccccc3nc2n1CCc1ccccc1,-88.1%
6,COc1ccc(C(=O)N2CCCN(C)CC2)c(OC)c1,11%
7,COc1ccccc1-n1c([S-])c(C(=O)Nc2ccccc2C(F)(F)F)[n+]2ccc(C(=O)NCCO)cc12,12.9%
8,O=C(Nc1ccnn1C1CCN(Cc2ccccc2)CC1)C1CCCC1,-15.9%
9,CCOC(=O)c1cnc2ccccc2c1NCc1ccco1,-14.7%
10,CN1C(=O)CSc2ccc(NC(=O)Nc3ccccn3)cc21,8.01%
11,O=C(Nc1ccccc1)C1CC=CCC1C(=O)OCC1CCCO1 (stereo not shown),-5.31%
12,COCCOC(=O)c1c(NC(=O)CNc2ccc(C)c(F)c2)sc(C(N)=O)c1C,11%
13,Cc1ccc(Sc2cc(NCCCO)c([N+](=O)[O-])c3nonc23)cc1,5.43%
14,Cc1ccc(-n2ncc3c2CCCC3NC(=O)c2cnccn2)cc1C (stereo not shown),10.3%
15,N#Cc1cn(CCCOc2ccccc2)c2ccccc12,11.3%
16,O=C(NCCOc1ccccc1)C1CCC(=O)N(CCc2ccc(Cl)cc2)C1 (stereo not shown),-45%
17,CC(C)OCCCNC(=O)COc1ccc2oc3c(c2c1)CCCC3,11.1%
18,O=C(Cn1nnc(-c2ccccc2-n2cnnn2)n1)c1ccccc1,5.12%
19,COc1ccc(N(C(=O)Cc2cccs2)C(C(=O)NC2CCCCC2)c2cccn2C)cc1 (stereo not shown),9.18%
20,COc1ccc(C2CC(C(F)(F)F)n3nc(C(=O)N(C)Cc4cn(C)nc4C)c(Cl)c3N2)cc1 (stereo not shown),-3.33%
21,N#Cc1ccc(OCC(O)CN2CCN(CC(O)COc3ccc(C#N)cc3)CC2)cc1 (stereo not shown),-91.3%
22,Cc1nn(C)c(Cl)c1CN1CCC(CO)(CCOc2ccccc2)CC1,-12.9%

row,Structure (SMILES),"hERG current change (%, negative = inhibition) at 1uM"
1,CCS(=O)(=O)NCc1cn2c(C)csc2n1,0.136%
2,CCOC(=O)N1CCC(N2C(=O)c3ccccc3C2Nc2ccccc2)CC1 (stereo not shown),6.14%
3,CCC(=O)N(CCCN(C)C)c1nc(-c2cc(OC)ccc2OC)cs1.Cl,-8.76%
4,COc1cc(O)c(C(CCN2CCCCC2)c2ccc(N(C)C)cc2)c(OC)c1 (stereo not shown),10.3%
5,CCOC(=O)CSc1nnc(CSc2nc3ccccc3s2)n1C,6.96%
6,Cn1c(CCN2CCCCC2)nc2cc(NC(=O)COc3ccccc3)ccc21,-51.9%
7,O=C1C2CCCN2C(=O)N1CCCCN1CCN(c2ccccc2)CC1 (stereo not shown),1.66%
8,Cc1ccc(NC(=O)N(Cc2nc3ccccc3c(=O)[nH]2)Cc2cccs2)cc1,5.74%
9,O=C(Nc1ccccc1N1CCN(C(=O)c2ccc(Cl)cc2)CC1)c1ccc2c(c1)OCO2,-5.35%
10,O=C(Nc1ccnn1C1CCN(CCCc2ccccc2)CC1)c1ccccc1Cl,-87.3%
11,CCOc1nc(C)cc(C)c1S(=O)(=O)c1ccc(Cl)cc1,9.36%
12,COc1cc(C(=O)OCC(=O)N2CCC(Cc3ccccc3)CC2)cc(OC)c1OC,13.4%
13,O=C(NCCCc1ccccc1)C1CCC(=O)N(CCc2ccc(Cl)cc2)C1 (stereo not shown),-62.2%
14,Br.CC1CC(C)CN(CC(=O)c2ccc(OC(F)F)cc2)C1 (stereo not shown),-96.1%
15,CCn1c(Cc2cccs2)nnc1SCC(=O)c1ccc(C)cc1,5.59%
16,COc1ccc(C2C(C(=O)Nc3ccccc3OC)=C(C)Nc3nnnn32)c(OC)c1 (stereo not shown),7.88%
17,CCOC(=O)c1ccc(NC(=S)N(CCN2CCCCCC2)Cc2ccco2)cc1,-87.2%
18,CC(=O)c1ccc(NS(=O)(=O)c2ccc3c(c2)N(C)CCO3)cc1,1.5%
19,Cc1oc(-c2ccc(Cl)cc2)nc1CN1CCC(C(=O)N2CCN(Cc3ccccc3)CC2)CC1,-48.1%

# Source: PMC4336329 (PLoS ONE, 2015)
